Measured values reported in the supplement of paper PMC10849652.
About 7,900 targets were measured; listed, in parts, are those with a hit and a random draw of the rest. About 0.6% of all pairs of compound and target were hits. Values without a mark were called inactive.

Legend:
Assay in all cases: log2 fold change, soluble protein after heating vs DMSO (PISA); higher = thermal stabilisation; K562 cells, 10 uM, 30 min; active = over 0.2 and 3.5 SD of the protein, either way, in both replicates (recomputed)
[1] = compound: COC1=CC=C(C=C1)CN2C=CC3=C2C=C(C=C3)C(=O)NO
Method in brief: (§1)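 Quantification of soluble protein used TMTpro 16plex LC-MS/MS, with channel sums equalised. Samples were the supernatant after 21,000xg for 90 min of pooled aliquots from K562 cells (2×10^6 cells/mL) treated with 10 μM compound for 30 min, heated for 3 min over 48°C-58°C, and extracted in PBS with 0.5% NP-40 at 4°C. Values, from duplicates, describe thermal stability against control samples on a log2 fold-change scale.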

filanesib = compound: CON(C)C(=O)N1N=C(c2cc(F)ccc2F)S[C@@]1(CCCN)c1ccccc1 [filanesib]
Method in brief: as §1

zotarolimus = compound: CO[C@H]1C[C@@H]2CC[C@@H](C)[C@@](O)(O2)C(=O)C(=O)N2CCCC[C@H]2C(=O)O[C@H]([C@H](C)C[C@@H]2CC[C@H](n3cnnn3)[C@H](OC)C2)CC(=O)[C@H](C)/C=C(\C)[C@@H](O)[C@@H](OC)C(=O)[C@H](C)C[C@H](C)/C=C/C=C/C=C/1C [zotarolimus]
Method in brief: as §1

idasanutlin = compound: COc1cc(C(=O)O)ccc1NC(=O)[C@@H]1N[C@@H](CC(C)(C)C)[C@](C#N)(c2ccc(Cl)cc2F)[C@H]1c1cccc(Cl)c1F [idasanutlin]
Method in brief: as §1

alisertib = compound: COc1cc(Nc2ncc3c(n2)-c2ccc(Cl)cc2C(c2c(F)cccc2OC)=NC3)ccc1C(=O)O [alisertib]
Method in brief: as §1

[2] = compound: COc1cc2nc(-c3cc(F)ccc3O)nc(N[C@@H]3CNC[C@H]3C(C)(C)O)c2cc1OC
Method in brief: as §1

gefitinib = compound: COc1cc2ncnc(Nc3ccc(F)c(Cl)c3)c2cc1OCCCN1CCOCC1 [gefitinib]
Method in brief: as §1

[3] = compound: COc1cccc2cc(-c3nc([C@H]4CC[C@H](C(=O)O)CC4)n4ncnc(N)c34)[nH]c12
Method in brief: as §1

lapatinib = compound: CS(=O)(=O)CCNCc1ccc(-c2ccc3ncnc(Nc4ccc(OCc5cccc(F)c5)c(Cl)c4)c3c2)o1 [lapatinib]
Method in brief: as §1

pictilisib = compound: CS(=O)(=O)N1CCN(Cc2cc3nc(-c4cccc5[nH]ncc45)nc(N4CCOCC4)c3s2)CC1 [pictilisib]
Method in brief: as §1

[4] = compound: CS(=O)(=O)c1ccc(-c2cnc(N)c(C(=O)Nc3ccccc3)n2)cc1
Method in brief: as §1

crizotinib = compound: C[C@@H](Oc1cc(-c2cnn(C3CCNCC3)c2)cnc1N)c1c(Cl)ccc(F)c1Cl [crizotinib]
Method in brief: as §1

[5] = compound: C[C@@H]1COCCN1C2=NC(=NC(=C2)C3(CC3)S(=O)(=O)C)C4=C5C=CNC5=CC=C4
Method in brief: as §1

[6] = compound: C[C@H](C1=CC=C(C=C1)C(=O)NC2=C3C=CNC3=NC=C2)N
Method in brief: as §1

duvelisib = compound: C[C@H](Nc1ncnc2nc[nH]c12)c1cc2cccc(Cl)c2c(=O)n1-c1ccccc1 [duvelisib]
Method in brief: as §1

gandotinib = compound: Cc1cc(Nc2cc(CN3CCOCC3)c3nc(C)c(Cc4ccc(Cl)cc4F)n3n2)n[nH]1 [gandotinib]
Method in brief: as §1

tozasertib = compound: Cc1cc(Nc2cc(N3CCN(C)CC3)nc(Sc3ccc(NC(=O)C4CC4)cc3)n2)n[nH]1 [tozasertib]
Method in brief: as §1

[7] = compound: Cc1cc(SCc2sc(-c3ccc(C(F)(F)F)cc3)nc2C)ccc1OCC(=O)O
Method in brief: as §1

doramapimod = compound: Cc1ccc(-n2nc(C(C)(C)C)cc2NC(=O)Nc2ccc(OCCN3CCOCC3)c3ccccc23)cc1 [doramapimod]
Method in brief: as §1

ispinesib = compound: Cc1ccc(C(=O)N(CCCN)[C@@H](c2nc3cc(Cl)ccc3c(=O)n2Cc2ccccc2)C(C)C)cc1 [ispinesib]
Method in brief: as §1

UniProt Q8WVK2, sequence (Q8WVK2 whole entry, looked up): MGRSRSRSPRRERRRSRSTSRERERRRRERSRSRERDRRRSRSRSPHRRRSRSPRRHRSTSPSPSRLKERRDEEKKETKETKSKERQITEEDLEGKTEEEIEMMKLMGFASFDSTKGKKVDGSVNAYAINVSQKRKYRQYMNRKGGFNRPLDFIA
UniProt Q4KMP7, sequence (Q4KMP7 whole entry, looked up): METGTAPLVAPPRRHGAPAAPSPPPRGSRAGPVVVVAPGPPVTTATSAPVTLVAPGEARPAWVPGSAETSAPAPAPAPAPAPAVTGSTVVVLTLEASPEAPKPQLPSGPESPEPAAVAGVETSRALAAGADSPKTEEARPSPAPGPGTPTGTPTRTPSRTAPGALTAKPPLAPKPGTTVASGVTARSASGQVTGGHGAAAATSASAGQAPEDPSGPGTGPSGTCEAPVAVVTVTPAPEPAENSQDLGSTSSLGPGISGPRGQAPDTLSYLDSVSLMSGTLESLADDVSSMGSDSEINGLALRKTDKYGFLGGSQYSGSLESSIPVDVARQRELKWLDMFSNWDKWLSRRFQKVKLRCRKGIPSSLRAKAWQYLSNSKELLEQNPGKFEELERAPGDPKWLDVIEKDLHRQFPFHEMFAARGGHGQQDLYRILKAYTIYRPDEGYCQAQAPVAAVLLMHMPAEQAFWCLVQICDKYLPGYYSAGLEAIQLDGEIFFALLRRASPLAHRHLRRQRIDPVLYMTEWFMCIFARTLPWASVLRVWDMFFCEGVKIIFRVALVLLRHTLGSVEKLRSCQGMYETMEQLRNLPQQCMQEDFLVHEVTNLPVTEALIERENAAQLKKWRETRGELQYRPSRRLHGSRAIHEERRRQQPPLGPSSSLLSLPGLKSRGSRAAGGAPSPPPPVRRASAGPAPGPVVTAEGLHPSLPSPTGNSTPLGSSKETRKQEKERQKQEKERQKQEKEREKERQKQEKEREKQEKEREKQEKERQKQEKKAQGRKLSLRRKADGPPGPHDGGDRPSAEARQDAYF
UniProt Q86VD7, sequence (Q86VD7 whole entry, looked up): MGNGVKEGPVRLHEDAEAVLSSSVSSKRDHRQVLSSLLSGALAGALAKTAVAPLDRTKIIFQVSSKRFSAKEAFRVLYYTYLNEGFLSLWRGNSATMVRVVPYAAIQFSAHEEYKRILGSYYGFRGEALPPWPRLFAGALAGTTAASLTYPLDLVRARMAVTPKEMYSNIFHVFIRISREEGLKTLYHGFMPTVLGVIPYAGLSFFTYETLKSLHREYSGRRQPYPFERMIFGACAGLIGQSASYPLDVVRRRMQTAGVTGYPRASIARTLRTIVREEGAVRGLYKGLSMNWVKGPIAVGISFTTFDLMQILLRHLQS
UniProt Q96Q15, sequence (Q96Q15 whole entry, looked up): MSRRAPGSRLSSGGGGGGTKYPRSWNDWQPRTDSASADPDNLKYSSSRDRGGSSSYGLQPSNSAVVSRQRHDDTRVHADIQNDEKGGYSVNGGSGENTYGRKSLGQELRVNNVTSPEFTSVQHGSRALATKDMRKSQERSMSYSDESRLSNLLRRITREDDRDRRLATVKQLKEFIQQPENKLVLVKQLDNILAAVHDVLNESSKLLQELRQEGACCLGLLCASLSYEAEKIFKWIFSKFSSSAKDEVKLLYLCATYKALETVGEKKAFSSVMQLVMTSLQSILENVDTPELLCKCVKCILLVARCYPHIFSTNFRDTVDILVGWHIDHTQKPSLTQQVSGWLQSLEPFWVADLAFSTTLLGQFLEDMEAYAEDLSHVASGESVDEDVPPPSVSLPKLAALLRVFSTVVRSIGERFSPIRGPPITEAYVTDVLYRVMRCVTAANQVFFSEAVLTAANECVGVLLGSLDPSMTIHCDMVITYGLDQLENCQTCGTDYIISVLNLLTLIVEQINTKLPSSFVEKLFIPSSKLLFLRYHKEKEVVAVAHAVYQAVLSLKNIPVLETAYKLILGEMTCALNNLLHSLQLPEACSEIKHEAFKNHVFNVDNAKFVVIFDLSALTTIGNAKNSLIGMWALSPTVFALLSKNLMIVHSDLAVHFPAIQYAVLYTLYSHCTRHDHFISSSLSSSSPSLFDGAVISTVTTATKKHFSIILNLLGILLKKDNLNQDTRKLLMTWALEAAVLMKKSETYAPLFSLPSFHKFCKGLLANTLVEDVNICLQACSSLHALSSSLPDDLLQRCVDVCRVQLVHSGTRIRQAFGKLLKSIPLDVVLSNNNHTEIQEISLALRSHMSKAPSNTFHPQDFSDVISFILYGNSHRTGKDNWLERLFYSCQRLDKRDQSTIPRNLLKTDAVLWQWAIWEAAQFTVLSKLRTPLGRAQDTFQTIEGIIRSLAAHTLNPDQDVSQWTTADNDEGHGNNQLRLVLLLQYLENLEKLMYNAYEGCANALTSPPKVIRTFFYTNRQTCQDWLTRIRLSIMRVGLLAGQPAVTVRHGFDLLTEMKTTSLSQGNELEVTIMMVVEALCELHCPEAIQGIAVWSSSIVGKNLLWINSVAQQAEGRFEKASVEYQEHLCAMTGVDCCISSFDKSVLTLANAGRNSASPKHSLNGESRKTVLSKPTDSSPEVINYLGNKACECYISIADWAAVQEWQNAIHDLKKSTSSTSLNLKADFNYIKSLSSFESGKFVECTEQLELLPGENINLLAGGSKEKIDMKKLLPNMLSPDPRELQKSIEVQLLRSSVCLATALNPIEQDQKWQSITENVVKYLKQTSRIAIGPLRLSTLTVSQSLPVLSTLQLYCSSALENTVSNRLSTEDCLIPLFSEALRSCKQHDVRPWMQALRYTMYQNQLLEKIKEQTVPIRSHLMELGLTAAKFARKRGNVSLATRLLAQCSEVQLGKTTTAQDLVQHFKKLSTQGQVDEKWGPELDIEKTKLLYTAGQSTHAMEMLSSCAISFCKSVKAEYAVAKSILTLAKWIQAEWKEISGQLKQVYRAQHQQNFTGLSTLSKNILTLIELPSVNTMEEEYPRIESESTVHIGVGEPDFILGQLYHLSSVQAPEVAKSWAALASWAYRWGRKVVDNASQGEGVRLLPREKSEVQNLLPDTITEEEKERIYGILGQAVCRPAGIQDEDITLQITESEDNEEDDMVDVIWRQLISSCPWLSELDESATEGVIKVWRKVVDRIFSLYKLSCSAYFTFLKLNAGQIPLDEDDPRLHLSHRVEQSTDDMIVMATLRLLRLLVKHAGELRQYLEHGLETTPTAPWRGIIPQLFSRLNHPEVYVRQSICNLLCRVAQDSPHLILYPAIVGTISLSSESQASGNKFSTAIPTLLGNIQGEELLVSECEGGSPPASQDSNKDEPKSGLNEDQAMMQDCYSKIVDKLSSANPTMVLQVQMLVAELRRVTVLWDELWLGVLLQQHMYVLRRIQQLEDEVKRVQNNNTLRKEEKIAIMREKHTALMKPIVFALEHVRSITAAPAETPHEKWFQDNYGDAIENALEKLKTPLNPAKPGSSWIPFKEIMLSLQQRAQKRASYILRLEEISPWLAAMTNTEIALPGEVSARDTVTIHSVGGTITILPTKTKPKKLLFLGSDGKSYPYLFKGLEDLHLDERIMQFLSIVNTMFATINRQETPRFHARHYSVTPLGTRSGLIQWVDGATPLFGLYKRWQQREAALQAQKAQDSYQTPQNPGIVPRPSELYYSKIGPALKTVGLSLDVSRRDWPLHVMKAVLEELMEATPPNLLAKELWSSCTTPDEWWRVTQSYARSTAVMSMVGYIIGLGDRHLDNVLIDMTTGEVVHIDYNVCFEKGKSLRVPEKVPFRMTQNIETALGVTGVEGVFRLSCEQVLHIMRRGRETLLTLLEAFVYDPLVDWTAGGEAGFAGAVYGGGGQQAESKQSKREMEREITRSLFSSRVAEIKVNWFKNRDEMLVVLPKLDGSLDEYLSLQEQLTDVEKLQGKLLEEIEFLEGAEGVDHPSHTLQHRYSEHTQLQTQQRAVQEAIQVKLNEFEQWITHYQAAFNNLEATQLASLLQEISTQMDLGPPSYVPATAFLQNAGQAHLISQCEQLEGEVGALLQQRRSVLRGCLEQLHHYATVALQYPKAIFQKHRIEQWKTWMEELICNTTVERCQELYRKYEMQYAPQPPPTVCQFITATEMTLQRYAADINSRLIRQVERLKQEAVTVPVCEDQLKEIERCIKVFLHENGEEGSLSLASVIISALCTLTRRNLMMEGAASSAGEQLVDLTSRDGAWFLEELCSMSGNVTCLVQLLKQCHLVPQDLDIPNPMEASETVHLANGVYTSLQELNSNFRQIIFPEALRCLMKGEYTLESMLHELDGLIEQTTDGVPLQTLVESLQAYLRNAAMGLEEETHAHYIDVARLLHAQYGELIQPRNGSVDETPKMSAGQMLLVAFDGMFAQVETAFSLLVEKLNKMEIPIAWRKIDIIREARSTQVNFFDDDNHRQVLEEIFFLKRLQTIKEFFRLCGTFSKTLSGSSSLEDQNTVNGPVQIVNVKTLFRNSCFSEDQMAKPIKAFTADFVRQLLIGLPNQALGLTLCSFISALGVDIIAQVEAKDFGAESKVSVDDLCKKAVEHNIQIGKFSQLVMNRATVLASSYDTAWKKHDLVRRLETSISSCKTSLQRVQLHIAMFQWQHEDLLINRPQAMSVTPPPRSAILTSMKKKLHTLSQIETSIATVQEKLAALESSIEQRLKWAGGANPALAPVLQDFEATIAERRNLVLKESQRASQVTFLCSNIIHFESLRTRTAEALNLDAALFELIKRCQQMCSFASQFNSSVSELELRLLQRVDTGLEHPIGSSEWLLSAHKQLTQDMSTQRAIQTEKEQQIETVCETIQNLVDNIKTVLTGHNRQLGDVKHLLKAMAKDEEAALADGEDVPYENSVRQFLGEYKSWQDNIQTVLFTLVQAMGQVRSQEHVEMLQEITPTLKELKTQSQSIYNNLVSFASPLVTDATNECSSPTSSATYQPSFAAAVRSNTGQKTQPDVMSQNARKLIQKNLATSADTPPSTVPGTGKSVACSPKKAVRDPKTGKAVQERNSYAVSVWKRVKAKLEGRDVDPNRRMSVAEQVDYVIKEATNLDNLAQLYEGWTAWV
UniProt Q9UMY4, sequence (Q9UMY4 whole entry, looked up): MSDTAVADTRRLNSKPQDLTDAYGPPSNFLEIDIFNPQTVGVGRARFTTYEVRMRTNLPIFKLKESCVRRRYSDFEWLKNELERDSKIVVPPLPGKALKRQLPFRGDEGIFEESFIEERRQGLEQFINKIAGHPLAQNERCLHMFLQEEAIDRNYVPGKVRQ

Row | Target | log2 fold change [1] | log2 fold change (filanesib) | log2 fold change (zotarolimus) | log2 fold change (idasanutlin) | log2 fold change (alisertib) | log2 fold change [2] | log2 fold change (gefitinib) | log2 fold change [3] | log2 fold change (lapatinib) | log2 fold change (pictilisib) | log2 fold change [4] | log2 fold change (crizotinib) | log2 fold change [5] | log2 fold change [6] | log2 fold change (duvelisib) | log2 fold change (gandotinib) | log2 fold change (tozasertib) | log2 fold change [7] | log2 fold change (doramapimod) | log2 fold change (ispinesib)
1 | SNRNP27 (UniProt Q8WVK2) | -0.075 | 0.03 | -0.156 | 0.121 | -0.003 | -0.015 | -0.011 | 0.135 | 0.005 | -0.009 | 0.002 | 0.038 | -0.069 | 0.072 | 0.041 | 0.013 | -0.084 | -0.065 | -0.056 | -0.119
2 | SNX12 isoform 1 (UniProt Q9UMY4) | -0.029 | -0.027 | -0.007 | 0.039 | 0.005 | -0.008 | 0.035 | 0.09 | -0.006 | -0.002 | 0.004 | -0.055 | 0.081 | 0.007 | -0.162 | -0.204 | 0.021 | 0.044 | -0.036 | -0.097
3 | SPCS2 (UniProt Q15005) | 0.5 (active) | -0.061 | 0.018 | -0.039 | 0.008 | 0.092 | 0.03 | -0.021 | 0.002 | -0.006 | 0.032 | 0.001 | 0.02 | -0.036 | 0.035 | -0.007 | -0.015 | -0.013 | 0.047 | 0.085
4 | SOAT1 (UniProt P35610) | 0 | -0.1 | 0.363 (active) | -0.184 | -0.02 | -0.118 | 0.137 | 0.045 | 0.068 | 0.067 | 0.066 | 0.139 | 0.094 | -0.018 | 0.069 | 0.079 | -0.021 | -0.026 | 0.448 (active) | 0.158
5 | ST3GAL2 (UniProt Q16842) | 0.087 | 0.124 | 0.092 | 0.075 | -0.134 | 0.1 | 0.187 | -0.043 | 0.17 | 0.102 | 0.096 | -0.288 | -0.017 | 0.006 | 0.035 | 0.127 | 0.024 | 0.033 | 0 | -0.096
6 | SNX5 (UniProt Q9Y5X3) | -0.06 | -0.172 | 0.015 | -0.015 | -0.012 | -0.066 | -0.136 | 0.008 | 0.01 | -0.085 | -0.075 | -0.32 (active) | 0.022 | -0.014 | -0.145 | -0.138 | -0.071 | 0.036 | -0.019 | -0.236
7 | SMG1 (UniProt Q96Q15) | -0.142 | 0.061 | -0.001 | -0.038 | -0.002 | 0.055 | 0.008 | -0.047 | 0.003 | 0.018 | 0.04 | 0.012 | -0.083 | 0.016 | 0.02 | -0.024 | -0.013 | 0.098 | 0.051 | 0.033
8 | TIAL1 isoform 2 (UniProt Q01085) | 0.033 | 0.037 | -0.016 | 0.026 | -0.064 | 0.076 | -0.007 | 0.02 | 0.029 | 0.01 | 0.008 | -0.039 | 0.023 | -0.014 | 0.006 | -0.048 | -0.023 | 0.046 | -0.054 | 0.01
9 | SLC25A42 (UniProt Q86VD7) | 0.241 (active) | -0.011 | 0.058 | 0.047 | 0.012 | -0.029 | 0.063 | 0.043 | 0.084 | -0.003 | -0.054 | 0.028 | 0.015 | -0.055 | 0.005 | 0.09 | -0.021 | -0.003 | -0.004 | 0.054
10 | SUPT5H (UniProt O00267) | 0.02 | -0.005 | 0.042 | -0.062 | -0.003 | 0.058 | 0.028 | 0.027 | -0.006 | 0.05 | 0.057 | 0.049 | 0.129 | -0.057 | 0.084 | -0.043 | 0 | 0.079 | -0.043 | 0.02
11 | SRSF3 (UniProt P84103) | -0.226 | 0.193 | -0.054 | 0.217 | -0.101 | -0.011 | -0.026 | -0.009 | -0.006 | -0.018 | -0.081 | 0.061 | -0.27 | 0.128 | -0.081 | 0.247 | -0.027 | -0.024 | -0.019 | -0.095
12 | STX7 (UniProt O15400) | 0.065 | -0.071 | 0.027 | -0.023 | -0.048 | 0.013 | -0.01 | 0.045 | -0.002 | -0.118 | 0 | -0.187 | 0.015 | -0.042 | -0.023 | -0.18 | -0.021 | -0.055 | 0.04 | -0.246 (active)
13 | TBC1D10B (UniProt Q4KMP7) | -0.001 | 0.062 | 0.011 | 0.032 | -0.088 | -0.088 | 0.008 | -0.042 | 0.041 | -0.002 | 0.012 | -0.04 | 0.013 | -0.153 | 0 | 0.046 | -0.022 | 0.092 | 0.021 | 0.083
14 | STK26 (UniProt Q9P289) | 0.018 | -0.147 | -0.03 | 0.045 | -0.059 | 0.069 | -0.037 | 0.009 | 0.019 | -0.105 | -0.019 | -0.308 (active) | 0.123 | 0.049 | -0.01 | -0.061 | -0.11 | -0.01 | -0.034 | -0.146
15 | SP1 (UniProt P08047) | -0.064 | 0.022 | -0.033 | -0.002 | -0.025 | -0.007 | -0.043 | 0.005 | -0.004 | 0.142 | 0.031 | -0.038 | -0.044 | 0.042 | 0.008 | 0.083 | 0.037 | 0.023 | 0.036 | -0.113
16 | ST6GAL1 (UniProt P15907) | 0.013 | 0.224 (active) | 0.051 | 0.066 | -0.085 | 0.046 | 0.095 | -0.003 | 0.116 | 0.063 | -0.064 | -0.189 | -0.005 | 0.037 | 0.073 | 0.014 | 0.001 | 0.018 | 0.083 | 0.002
